# From PubChem
# APP transl inh – APP translation inhibition. SH-SY5Y APP 5'UTR-luciferase reporter, luminescence. inhibition, % at 2 µM. hit rate 0.82% among 190,000;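 active means inhibition above a set limit, derived from the sample mean plus 3 SD, cut at about 45% in these data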
# BaF3 tox – reduces parental Ba/F3 cell viability, JAK2V617F counter-screen; AID 1486; hit rate 1.1% among 220,000; CellTiter-Glo ATP luminescence; inhibition, % at 5.6 µM;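 active means inhibition above a per-campaign cutoff, the mean inhibition of all tested compounds plus 3 SD, cut at about 27% in these data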;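 further: 0% = DMSO wells and 100% = JAK Inhibitor I control wells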
# Ba/F3 V617F tox – lowers viability of Ba/F3 cells expressing EpoR and JAK2V617F; ATP luminescence; inhibition, % at 5.6 µM; AID 1446; hit rate 1.1% among 220,000;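 active means inhibition above the campaign mean plus 3 SD over all tested compounds, cut at about 24% in these data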;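 further: cytokine-independent growth of Ba/F3 cells driven by EpoR plus mutant JAK2; 0% = DMSO-treated cells and 100% = JAK inhibitor I control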
# KLF5 inh – kruppel-like factor 5 inhibition; inhibition, % at 5 µM; DLD-1 KLF5 promoter-luciferase reporter, luminescence; hit rate 0.23% among 290,000;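 active means inhibition above a per-plate limit of that plate's mean compound inhibition plus 3 SD, cut at about 60% in these data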;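 further: 0% = DMSO wells and 100% = LY294002 at 200 µM; higher means less KLF5 promoter-driven luciferase light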
# IEC-6 tox – IEC-6 cytotoxicity, counter-screen for KLF5 inhibitors; luminescence viability; inhibition, % at 5 µM; hit rate 0.78% among 290,000; AID 1825;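 further: 0% = plate median of test compound wells and 100% = cytotoxic reference compound wells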
# IEC-6 cytotox cf – IEC-6 cytotoxicity, confirmation assay. shares compounds with IEC-6 tox. IEC-6 rat intestinal epithelial viability, luminescence. inhibition, % at 5 µM. hit rate 63% among 1,900. AID 1907;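 further: 0% = vehicle and 100% = reference cytotoxic drug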
# Starred values were filed as active, the others as inactive; / = not tested or not shown. The list is not random: actives were taken first. Their share in the collection is about 1.9%. Unless noted, no stated cut-off is given here; in the data, active means inhibition above about 22%; inactive means the rest.
SMILES,APP transl inh,BaF3 tox,Ba/F3 V617F tox,KLF5 inh,IEC-6 tox,IEC-6 cytotox cf
CCN(CC)S(=O)(=O)c1cccc2cccnc12,-9,2,-3,-31,2,/
O=C(NCCc1ccccc1Cl)c1cc(COc2ccc(F)cc2F)on1,/,/,/,6,-2,/
O=C(CNC(=O)c1cncc(Br)c1)Nc1ccc(F)c(F)c1F,/,/,/,1,-3,/
COc1ccc(NC(=O)Cc2nnc(SCC(=O)Nc3nccs3)n2C)cc1,/,/,/,-19,-2,/
Cc1cccc(CS(=O)(=O)c2ncc(Cl)c(C(=O)Nc3nnc(C(C)C)s3)n2)c1,/,/,/,25,60*,14
CC(=O)N1CCc2c(sc(NC(=O)c3ccc([N+](=O)[O-])o3)c2C#N)C1,62*,32*,17,-5,61*,63*
NNC(=O)/C(=C\c1ccco1)NC(=O)c1ccco1,/,/,/,16,70*,7
COc1cccc(NC(=S)N(CCC(C)C)C2CCN(C(C)=O)CC2)c1,/,/,/,-12,6,/
COc1cc2ncnc(NCc3ccccc3Cl)c2cc1OC,11,5,3,4,22*,36*
CSc1sccc1/C=C(/C#N)C(=O)c1ccco1,/,/,/,-45,2,/
CSc1nsc(N/N=C/c2ccccc2)c1C#N,-43,5,0,-6,34*,33*
COc1ccc(OC)c(NC(=O)c2nc(-c3ccccc3)oc2C)c1,-7,2,4,-1,-2,/
CCC(=O)NC(c1ccc(OC)cc1)c1c(O)ccc2ccccc12 (stereo not given),16,2,2,14,23*,9
COc1cccc(NC(=O)CN(C)C(=O)c2ccc(-c3ccccc3Cl)o2)c1,/,/,/,4,-3,/
COc1cc(C(=O)Nc2ccccn2)cc(OC)c1OC,-8,3,-1,-21,-1,/
COc1cc(-c2noc(C)c2-c2ccc3[nH]ccc3c2)cc(OC)c1OC,/,/,/,41,89*,60*
C/C(=N\NC(=O)c1nnn(-c2nonc2N)c1CN(C)c1ccccc1)c1ccccc1O,/,/,/,37,51*,50*
COc1ccc(Cn2c(C3CC3)nc3ccc(NC(=O)c4cccnc4)cc3c2=O)cc1,/,/,/,-5,37*,21
O=C(NCc1ccccc1)c1c(Cl)nc(Cl)c(Cl)c1Cl,/,/,/,-14,23*,-4
O=C(Nc1ccc(S(=O)(=O)N2CCOCC2)cc1)c1ccco1,1,7,1,-52,0,/
Cc1cc(C)nc(/N=C(\NC(=O)C(C)(C)C)Nc2ccc(F)cc2)n1,/,-5,-1,-9,1,/
CCOC(=O)Cn1c(S(=O)(=O)Cc2cccc(F)c2)nc(-c2ccccc2)c1-c1ccccc1,5,5,2,-28,23*,20
COc1ccc(N2CCN(CCCn3c(=S)[nH]c4ncccc4c3=O)CC2)cc1,1,5,0,-2,30*,19
COc1ccc(CNC(=O)Cc2ccc(NC(=O)C3=C(C)OCCS3)cc2)cc1,/,/,/,10,65*,43*
COc1cccc2sc(Nc3nnc(-c4ccc(F)cc4)o3)nc12,-10,3,-1,-15,-2,/
SMILES,APP transl inh,BaF3 tox,Ba/F3 V617F tox,KLF5 inh,IEC-6 tox,IEC-6 cytotox cf
CCC(NC(=O)Nc1nnc(C(F)(F)F)s1)(C(F)(F)F)C(F)(F)F,-2,89*,98*,-9,26*,92*
Cn1ccnc1CN1CCCCC1C(=O)Nc1ccc(Oc2cccnc2)cc1 (stereo not given),/,/,/,15,27*,3
COc1ccccc1-n1cnc2cc(NCc3ccccc3O)ccc21,/,2,2,-18,1,/
Cc1ccc(Cn2c(-c3nonc3N)nc3ccccc32)cc1,6,3,3,21,6,/
NCCCNc1nc(N)c([N+](=O)[O-])c(NC2CCCCC2)n1,/,/,/,55,46*,43*
Cc1nn(CC(=O)NCCN2CCOCC2)c(=O)c2cc3sccc3n12,/,/,/,-32,0,/
COc1ccc(Nc2nc(N)c(C(=O)c3ccc(OC)cc3)s2)cc1,/,/,/,41,66*,50*
CCOc1ccc(S(=O)(=O)n2cc(F)c(=O)[nH]c2=O)cc1,4,60*,44*,11,86*,13
CCN1CCN(CC2COc3ccccc3O2)CC1 (stereo not given),/,/,/,-12,4,/
CCOc1ccc(C(C)=O)cc1COc1cccnc1[N+](=O)[O-],/,/,/,31,28*,24*
CC(C)(C)OC(=O)N1CCC[C@H]1c1nnc(SCC(=O)Nc2ccc(Br)cc2)o1,/,-1,-2,17,4,/
CC(/C=C/c1ccccc1)=N\NC(=O)c1cc(C)nc2ccccc12,/,52*,33*,40,40*,5
CCOC(=O)C1=NN(C(C)=O)C2(CC(=O)N(c3cccc(C)c3)C2=O)C1 (stereo not given),10,-2,-2,-31,-6,/
CCOc1ccc(C(C)=O)cc1CN1C(=O)NC(C)(C2CC2)C1=O (stereo not given),16,5,-1,5,-7,/
COc1ccc(/C=N/NC(=O)c2ccn[nH]2)cc1COc1ccc([N+](=O)[O-])c(C)c1,/,2,-3,-43,6,/
COc1cccc(NC(=O)Nc2nc(-c3ccc(OC)c(OC)c3)cs2)c1,/,/,/,37,24*,15
Cc1cccc(OCCCN2C(=O)C(=O)c3cc(C)ccc32)c1,40,7,4,-22,44*,15
COc1ccc2c(c1)c(C)cc[n+]2Cc1ccccc1,/,/,/,-49,1,/
COc1cc(NC(=O)c2noc(C)c2[N+](=O)[O-])c(OC)cc1Cl,/,/,/,-47,64*,17
Cc1cccc(Nc2nc(NCc3ccco3)nc(N3CCOCC3)n2)c1,22,8,-2,-47,31*,12
CC(=O)Nc1ccc(/C(C)=N\NC(=O)c2ccc(-c3ccccc3)cc2)cc1,0,82*,88*,-56,26*,-6
CCn1nc(C)cc1-c1nnc(Sc2ncc([N+](=O)[O-])s2)n1C,/,/,/,12,102*,26*
O=C(Nc1ccc(N2CCOCC2)cc1)c1ccc([N+](=O)[O-])o1,/,/,/,10,79*,25*
COC(=O)c1ccccc1NC(=O)c1nc(S(=O)(=O)Cc2ccccc2)ncc1Cl,/,/,/,40,9,/
Clc1ccc(CN2CCSCC2)c(Cl)c1,/,/,/,6,1,/
SMILES,APP transl inh,BaF3 tox,Ba/F3 V617F tox,KLF5 inh,IEC-6 tox,IEC-6 cytotox cf
Cc1ccc(C(=O)Nc2ccc(C(=O)N/N=C/c3c[nH]c4ccccc34)cc2)cc1,0,3,-2,-36,6,/
CCc1nnc(N/N=C/c2c(F)cccc2Cl)n1N,/,/,/,-17,1,/
Cc1cc(Nc2ccccc2)nc(NCc2ccccc2)n1,2,16,9,-13,13,/
O=C(CN(c1ccccc1)S(=O)(=O)c1ccc(F)cc1)NC1CCCCCC1,/,/,/,-13,-6,/
Cc1cccn2cc(COc3cccc([N+](=O)[O-])c3)nc12,-22,10,6,-36,2,/
Cc1ccc2nc(N/C(=N/S(=O)(=O)c3ccc(F)cc3F)c3ccccc3)sc2c1,-66,7,2,-58,22*,6
